Measured values published in PubChem BioAssay (Tox21).
Inconclusive results are not listed. Active and inactive are the calls of the source. Unless noted, calls follow the shape of the dose curve; as a rule, active = well fitted curve in the direction sought with a large enough effect in the repeat runs; inconclusive = weak or mixed curves; inactive = no such curve, though single readings can be large; an effect the other way counts as inactive or inconclusive.

Assays:
[1] = qHTS assay for small molecule agonists of the p53 signaling pathway (AID 651631; calls by dose curve; also: nearly all actives have a fitted effect of over 15% in size; also: potency is read from the fitted curve at half-maximal effect)
In short: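 Quantitative high-throughput format: 4,000 p53RE-bla HCT-116 cells/well, 5 h pre-incubation, 16 h compound exposure at 37 °C, 2 h room-temperature substrate step, fluorescence intensity measured.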

[2] = qHTS assay for small molecules that induce genotoxicity in human embryonic kidney cells expressing luciferase-tagged ATAD5 (AID 651632); also: nearly all actives have a fitted effect of over 15% in size
In short: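 Increased luciferase signal from ATAD5-tagged reporter cells indicates DNA-damage-driven ATAD5 induction. HEK293T cells are treated for 16 hr at 37C before detection with Amplite.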

[3] = qHTS assay for small molecule agonists of the p53 signaling pathway - cell viability (AID 651633; calls by dose curve;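 also: p53RE-bla HCT reporter cells with a stable beta-lactamase p53 reporter; series mostly up to about 83 µM; nearly all actives have a fitted effect of over 30% in size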)
In short: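 Viability counter-read: CellTiter-Glo luminescence (30 min, room temperature) in the same p53RE-bla plates. These plates had been exposed to compounds for 16 h at 37 C.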

[4] = qHTS assay for small molecules that induce genotoxicity in human embryonic kidney cells expressing luciferase-tagged ATAD5 - cell viability (AID 651634; calls by dose curve; also: nearly all actives have a fitted effect of over 25% in size)
In short: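 Cytotoxicity counterscreen in HEK293T cells bearing an ATAD5-luciferase reporter: live-cell protease activity measured by CellTiter-Fluor fluorescence after 15.5 hr compound exposure.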

[5] = qHTS assay to test for compound auto fluorescence at 590 nm (red) in HepG2 cells (AID 720674)
In short: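 Red autofluorescence (Ex/Em 540/590 nm, Rose Bengal sodium equivalents) was measured in HepG2 cells, 2,000 per well in MEM plus 10% FBS, plated overnight at 37 C. Readings were taken 1 hr after adding 23 nL compound or DMSO, at 37 C and 5% CO2.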

[6] = qHTS assay to test for compound auto fluorescence at 535 nm (green) in HepG2 cells (AID 720675)
[7] = qHTS assay to test for compound auto fluorescence at 460 nm (blue) in HEK293 cells (AID 720678)
In short: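 Measured: blue fluorescence (Ex 405/Em 460 nm) of compound-treated HEK293 cells, incubated overnight at 37C with 5% CO2 and scaled to triamterene equivalents.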

[8] = qHTS assay to test for compound auto fluorescence at 590 nm (red) in HEK293 cells (AID 720679)
In short: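 Using HEK293 cells at 2,000 per well, the screen added 23 nL of each compound after cell attachment and incubated overnight (37C, 5% CO2). The plate reader then captured red-label fluorescence, Ex/Em 540/590nm.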

[9] = qHTS assay for small molecule disruptors of the mitochondrial membrane potential (AID 720635); also: potency is read from the fitted curve at half-maximal effect
In short: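 Mitochondrial membrane potential tracked with Mito-MPS dye, red aggregates (ex 540/em 590 nm) against green monomers (ex 490/em 535 nm). Compound treatment 1 hr at 37C, dye 30 min in HepG2.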

[10] = qHTS assay for small molecule disruptors of the mitochondrial membrane potential - cell viability (AID 720634; calls by dose curve;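 also: human HepG2 liver cancer cells; series mostly up to about 83 µM; nearly all actives have a fitted effect of over 20% in size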)
In short: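 After overnight attachment at 37 C, HepG2 cells received compound or DMSO vehicle for 1 hr. Viability is then taken from ATP-driven luminescence following a 30 min room-temperature CellTiter-Glo step.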
% is scaled to controls: 0 for no effect and ±100 for the full control effect.

CC[C@H](C)[C@@H](C(=O)O)n1sc2ccccc2c1=O
inactive: Potency [1] | Potency [2] | Potency [3] | Potency [4] | outcome [5] | outcome [6] | Potency [7] | outcome [8]

CN1CCN(C2=Nc3ccccc3Sc3ccc(Cl)cc32)CC1
inactive: Potency [1] | Potency [2] | Potency [3] | Potency [4] | outcome [5] | outcome [6] | Potency [7] | outcome [8]

CC(C)(C)c1ccc(S)cc1
inactive: Potency [1] | Potency [2] | Potency [3] | Potency [4] | Potency [9] | outcome [5] | outcome [6] | Potency [7] | outcome [8]

COc1ccc(OC)c(OC)c1
inactive: Potency [1] | Potency [2] | Potency [3] | Potency [4] | Potency [9] | outcome [5] | outcome [6] | Potency [7] | outcome [8]

C=CC[N+]1([C@H]2C[C@H]3[C@@H]4CC[C@H]5C[C@H](OC(C)=O)[C@@H](N6CCCCC6)C[C@]5(C)[C@H]4CC[C@]3(C)[C@H]2OC(=O)CC)CCCCC1
inactive: Potency [1] | Potency [2] | Potency [3] | Potency [4] | outcome [5] | Potency [7] | outcome [8]

COCCO
inactive: Potency [1] | Potency [2] | Potency [3] | Potency [4] | Potency [10] | outcome [5] | outcome [6] | Potency [7] | outcome [8]

C[C@H](CCC(=O)O)[C@H]1CC[C@H]2[C@@H]3[C@H](O)C[C@@H]4C[C@H](O)CC[C@]4(C)[C@H]3CC[C@]12C
inactive: Potency [1] | Potency [2] | Potency [3] | Potency [4] | Potency [10] | outcome [5] | Potency [7] | outcome [8]

CCN(CC)C(C)=O
inactive: Potency [1] | Potency [2] | Potency [3] | Potency [4] | Potency [9] | outcome [8]

C[Si](C)O[Si](C)(C)O[Si](C)(C)O[Si](C)C
inactive: Potency [1] | Potency [2] | Potency [3] | Potency [4] | Potency [10] | outcome [5] | outcome [6] | Potency [7] | outcome [8]

C#CCOC(=O)[C@@H](C)Oc1ccc(Oc2ncc(Cl)cc2F)cc1
inactive: Potency [1] | Potency [2] | Potency [3] | Potency [4] | outcome [5] | Potency [7] | outcome [8]

CC(=O)c1ccc2c(c1)[C@H](NC(=O)c1ccc(F)cc1)[C@@H](O)C(C)(C)O2
inactive: Potency [1] | Potency [2] | Potency [3] | Potency [4] | outcome [5] | outcome [6] | Potency [7] | outcome [8]

CC(C)=CCCC(C)CC=O (configuration not stated)
inactive: Potency [1] | Potency [2] | Potency [3] | Potency [4] | outcome [5] | outcome [6] | Potency [7] | outcome [8]

C1=Cc2ccccc2C1
inactive: Potency [1] | Potency [2] | Potency [3] | Potency [4] | Potency [10] | outcome [5] | Potency [7]

N#Cc1cc2ccccc2c2ccccc12
inactive: Potency [1] | Potency [2] | Potency [3] | Potency [4] | outcome [6] | Potency [7]
active: Potency [9] 38.8 µM

O=C(/C=C/c1ccc(O)c(O)c1)O[C@@H]1C[C@](O)(C(=O)O)C[C@@H](O)[C@H]1O
inactive: Potency [1] | Potency [2] | Potency [3] | Potency [4] | outcome [6]

CCCCCCCCCCCCCCC1CO1 (configuration not stated)
inactive: Potency [1] | Potency [2] | Potency [3] | Potency [4] | outcome [5] | outcome [6] | Potency [7] | outcome [8]

CC(C)c1ccccc1C(C)C
inactive: Potency [1] | Potency [2] | Potency [3] | Potency [4] | Potency [10] | outcome [5] | outcome [6] | Potency [7] | outcome [8]

CCN(CC)CCc1nc(-c2ccccc2)no1
inactive: Potency [1] | Potency [2] | Potency [3] | Potency [4] | Potency [9] | fluorescence, relative to Rose Bengal [5] 0.351% [at 18.6 µM] | fluorescence, % of fluorescein control [6] 0.0159% [at 18.6 µM] | fluorescence, % of triamterene [7] -0.138% [at 18.6 µM] | fluorescence, % of fluorescent control [8] 0.0464% [at 18.6 µM]

CCCCCCCCCO
inactive: Potency [1] | Potency [2] | Potency [3] | Potency [4] | Potency [10] | outcome [5] | Potency [7]

CCCCOC(=O)c1ccccc1C(=O)OCC(CC)CCCC (configuration not stated)
active: Potency [1] 54.5 µM
inactive: Potency [2] | Potency [3] | Potency [4] | outcome [5] | outcome [6] | Potency [7] | outcome [8]

CC(=O)[C@@]1(O)CC[C@H]2[C@@H]3C[C@H](C)C4=CC(=O)CC[C@]4(C)[C@H]3CC[C@@]21C
inactive: Potency [1] | Potency [2] | Potency [3] | Potency [4] | Potency [10] | outcome [6] | Potency [7] | outcome [8]

N#Cc1c(F)cccc1F
inactive: Potency [1] | Potency [2] | Potency [3] | Potency [4] | Potency [10] | outcome [5] | outcome [6] | Potency [7]

CCCCCc1ccc(N)cc1
inactive: Potency [1] | Potency [2] | Potency [3] | Potency [4] | Potency [10] | outcome [5] | outcome [6] | Potency [7] | outcome [8]

O=C(O)COC(=O)Cc1ccccc1Nc1c(Cl)cccc1Cl
inactive: Potency [1] | Potency [2] | Potency [3] | Potency [4] | Potency [10] | fluorescence, % of triamterene [7] 0.0454% [at 18.6 µM]

CCOc1cc(OCC)c(C(=O)CCC(=O)O)cc1OCC
inactive: Potency [1] | Potency [2] | Potency [3] | Potency [4] | outcome [6] | Potency [7]

CC(C)CC=O
inactive: Potency [1] | Potency [2] | Potency [3] | Potency [4] | Potency [10] | outcome [6] | Potency [7] | outcome [8]

CCCCCCCCCC=O
inactive: Potency [1] | Potency [2] | Potency [3] | Potency [4] | outcome [5] | outcome [6] | Potency [7] | outcome [8]

Cc1ccc(C(C)c2ccc(C)c(C)c2)cc1C
inactive: Potency [1] | Potency [2] | Potency [3] | Potency [4] | Potency [9] | outcome [6]

O=C(c1ccccc1)c1ccc2n1CCC2C(=O)O (configuration not stated)
inactive: Potency [1] | Potency [2] | Potency [3] | Potency [10] | Potency [9] | Potency [7] | outcome [8]
